Data as given in PubChem BioAssay (Tox21).
A number with no mark means an inactive call. Inconclusive results are not listed. A call without a number means that no potency is given here. The source made the active and inactive calls. Unless noted, calls follow the shape of the dose curve; as a rule, active = well fitted curve in the direction sought with a large enough effect in the repeat runs; inconclusive = weak or mixed curves; inactive = no such curve, though single readings can be large; an effect the other way counts as inactive or inconclusive.

Assays:
[1] = qHTS assay to identify small molecule antagonists of the estrogen related receptor (ERR) signaling pathway from Tox21 library - cell viability counter screen (AID 1224834); also: nearly all actives have a fitted effect of over 30% in size
How it was run: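 Counter screen run in ERR cells (2,000 cells/well): cells pre-incubated 6 h, then treated with compounds for 17.5 h at 37 C. Fluorescence was read 30 min after CellTiter-Fluor addition.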

[2] = target: Luciferin 4-monooxygenase (Photinus pyralis) (UniProt P08659); assay: qHTS assay to identify small molecule inhibitors of firefly luciferase (AID 1224835); also: nearly all actives have a fitted effect of over 25% in size
How it was run: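 Biochemical qHTS: compounds run as interplate titrations against purified firefly enzyme, with D-luciferin and ATP each at its KM concentration. Light output recorded by CCD imaging.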

[3] = qHTS assay to identify small molecule agonists of the constitutive androstane receptor (CAR) signaling pathway - cell viability counter screen (AID 1224836); also: nearly all actives have a fitted effect of over 45% in size
How it was run: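 HepG2 cells stably carrying hCAR and a CYP2B6-2.2kb reporter; 15-concentration compounds plus PK11195 (final 0.75 uM), 23 hr at 37 C/5% CO2. Viability read by CellTiter-Fluor fluorescence.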

[4] = target: Nuclear receptor subfamily 1 group I member 3 (Homo sapiens) (UniProt Q14994); assay: qHTS assay to identify small molecule antagonists of the constitutive androstane receptor (CAR) signaling pathway (AID 1224838); also: nearly all actives have a fitted effect of over 40% in size; also: potency is read from the fitted curve at half-maximal effect
How it was run: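 Inhibition of CITCO-driven (50 nM final) CYP2B6 reporter expression is measured in HepG2 cells stably carrying hCAR. Fifteen compound concentrations are applied for 24 h at 37 C, followed by luciferase luminescence.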

[5] = target: Nuclear receptor subfamily 1 group I member 3 (Homo sapiens) (UniProt Q14994); assay: qHTS assay to identify small molecule agonists of the constitutive androstane receptor (CAR) signaling pathway (AID 1224839); also: nearly all actives have a fitted effect of over 15% in size; also: potency is read from the fitted curve at half-maximal effect
How it was run: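 HepG2 cells stably co-transfected with hCAR and a CYP2B6-2.2kb luciferase reporter; compounds at 15 concentrations with 0.75 uM PK11195 present. After 24 hr at 37 C, luciferase read by ONE-Glo luminescence.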

[6] = qHTS assay to identify small molecule antagonists of the estrogen related receptor signaling pathway with the pleiotropic PPARgamma coactivator (PGC) from Tox21 10K library - cell viability counter screen (AID 1224840; active = well fitted cell-killing curve with a large enough effect in the repeat runs, not every such curve was filed as active; also: nearly all actives have a fitted effect of over 40% in size; also: potency is read from the fitted curve at half-maximal effect)
How it was run: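 Readout: fluorescence intensity from CellTiter-Fluor after 30 min at 37 C/5% CO2. Preceded by 17.5 h treatment of PGC/ERR cells with DMSO-dissolved compounds, added 6 h post-seeding.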

[7] = target: Thyrotropin receptor (Homo sapiens) (UniProt P16473); assay: qHTS assay to identify small molecule agonists of the thyroid stimulating hormone receptor (TSHR) signaling pathway (AID 1224843; calls by dose curve; also: nearly all actives have a fitted effect of over 45% in size)
How it was run: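 Agonist-mode screen: TSHR HEK293 cells received test chemicals for half an hour at room temperature, then HTRF cAMP detection reagents for one hour prior to fluorescence measurement. Each chemical ran as a 15-concentration series, triplicated.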

[8] = qHTS assay to identify small molecule agonists of H2AX (AID 1224845; active = well fitted activation curve with a large enough effect in the signal ratio in the repeat runs, not every such curve was filed as active; the % refers to the signal ratio)
How it was run: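 Wild-type CHO-K1 cells, plated overnight, exposed 3hr at 37C to 15 concentrations (0.76% DMSO final). Lysed, then HTRF anti-pH2AX (S139) cryptate and anti-H2AX-d2 antibodies, 24 hr room temperature; 665/620 nm emission read.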

[9] = qHTS assay to identify small molecule agonists of the hypoxia (HIF-1) signaling pathway (AID 1224846; active = well fitted activation curve with a large enough effect in the signal ratio in the repeat runs, not every such curve was filed as active; the % refers to the signal ratio)
How it was run: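 ME-180 HRE-bla reporter cells; compounds in DMSO, 17 h at 37C; read-out beta-lactamase via CCF4-AM FRET.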

[10] = qHTS assay to identify small molecule agonists of H2AX - cell viability counter screen (AID 1224847; calls by dose curve; also: top concentration of the series differs between compounds; nearly all actives have a fitted effect of over 30% in size)
How it was run: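 CHO-K1 cells plated overnight at 37C, then exposed 3 h at 37C to compounds at 15 concentrations (0.76% DMSO final). Viability by CellTiter-Glo luminescence after 30 min at room temperature.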

[11] = qHTS RealTime-Glo MT Cell Viability Assay in HepG2 cells - 24 hour (AID 1224867); also: nearly all actives have a fitted effect of over 50% in size
How it was run: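 Tox21 10K library screened in qHTS format on HepG2 cells carrying RealTime-Glo reagents. Compounds were added after a 5 h preincubation, and the luminescent signal from continuous culture was measured repeatedly during 40 h treatment.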

[12] = qHTS RealTime-Glo MT Cell Viability Assay in HEK293 cells - 32 hour (AID 1224868); also: top concentration of the series differs between compounds; nearly all actives have a fitted effect of over 50% in size
How it was run: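 Luminescence generated by NanoLuc from substrate produced by living HEK293 cells served as the viability signal. Each value reflects the reading at its stated time point during continuous 40 h compound exposure at 37 C.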

[13] = A CellTox Green Cytotoxicity Assay to monitor cytotoxicity in HEK293 cells - 0 hour (AID 1224869); also: nearly all actives have a fitted effect of over 50% in size
How it was run: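 Real-time, in one plate: 600 HEK293 cells/well with dead-cell DNA dye, pinned compound after 5 h, 37 C incubation over 40 h; viable cells give no appreciable fluorescence.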

[14] = qHTS RealTime-Glo MT Cell Viability Assay in HepG2 cells - 40 hour (AID 1224870); also: nearly all actives have a fitted effect of over 50% in size
How it was run: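 HepG2 cells (600/well) mixed with RealTime-Glo MT reagent, settled 5 h at 37 C/5% CO2 before compound addition. Nonlytic NanoLuc luminescence from viable-cell prosubstrate reduction read repeatedly during 40 h treatment at 37 C.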

[15] = qHTS assay to identify small molecule antagonists of the constitutive androstane receptor (CAR) signaling pathway - cell viability counter screen (AID 1224837); also: nearly all actives have a fitted effect of over 45% in size
How it was run: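 CITCO at 50 nM final was added alongside compounds (15 concentrations) to double-stable hCAR/CYP2B6-2.2kb HepG2 cells. Following 23 hr at 37 C, cell viability was quantified by CellTiter-Fluor fluorescence intensity.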

[16] = qHTS assay to identify small molecule agonists of the hypoxia (HIF-1) signaling pathway - cell viability counter screen (AID 1224844; calls by dose curve; also: nearly all actives have a fitted effect of over 50% in size; also: potency is read from the fitted curve at half-maximal effect)
How it was run: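 In this counter screen, HRE-bla ME-180 cell viability after 17 hrs of compound exposure at 37C was read by CellTiter-Glo luminescence, multiplexed with the beta-lactamase reporter measurement.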

[17] = qHTS assay to identify small molecule agonists of the estrogen related receptor signaling pathway with the pleiotropic PPARgamma coactivator (PGC) from Tox21 10K library (AID 1224842); also: nearly all actives have a fitted effect of over 15% in size
How it was run: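 PGC/ERR reporter cell line, 2,000 cells per well, incubated 6 h at 37 C before 23 nL compound in DMSO was added. After 18 h at 37 C, One-Glo luminescence read following 30 min at room temperature.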

[18] = qHTS assay to identify small molecule agonists of the estrogen related receptor (ERR) signaling pathway from Tox21 library (AID 1224849; calls by dose curve; also: nearly all actives have a fitted effect of over 15% in size); conditions: ERR reporter cell line, ONE-Glo luciferase, 18 h; at 92.4 µM (top of the series) unless noted
How it was run: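 Luciferase activity in ERR pathway reporter cells served as the agonist readout; exposure lasted 18 h at 37 C, with ONE-Glo detection after 30 min at room temperature.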

[19] = qHTS assay to identify small molecule antagonists of the estrogen related receptor signaling pathway with the pleiotropic PPARgamma coactivator (PGC) from Tox21 10K library (AID 1224841; call rule not given here)
How it was run: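 One-Glo luminescence, measured after half an hour at room temperature, quantified reporter output of PGC/ERR cells. These had been plated at 2,000 per well, incubated 6 h, dosed with compounds in DMSO, then kept 18 h at 37 C.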

Sequence of Nuclear receptor subfamily 1 group I member 3 (Homo sapiens) (Q14994 whole entry, looked up): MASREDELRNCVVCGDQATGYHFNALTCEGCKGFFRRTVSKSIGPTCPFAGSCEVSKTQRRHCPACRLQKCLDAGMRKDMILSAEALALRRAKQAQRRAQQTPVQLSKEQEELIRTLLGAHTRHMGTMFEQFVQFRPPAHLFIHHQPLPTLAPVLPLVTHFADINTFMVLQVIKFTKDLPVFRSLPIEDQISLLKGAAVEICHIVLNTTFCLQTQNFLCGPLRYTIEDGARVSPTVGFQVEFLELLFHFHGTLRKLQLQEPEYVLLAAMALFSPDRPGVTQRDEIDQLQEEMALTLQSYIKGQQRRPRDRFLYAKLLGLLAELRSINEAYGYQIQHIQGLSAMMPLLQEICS
Sequence of Luciferin 4-monooxygenase (Photinus pyralis) (P08659 whole entry, looked up): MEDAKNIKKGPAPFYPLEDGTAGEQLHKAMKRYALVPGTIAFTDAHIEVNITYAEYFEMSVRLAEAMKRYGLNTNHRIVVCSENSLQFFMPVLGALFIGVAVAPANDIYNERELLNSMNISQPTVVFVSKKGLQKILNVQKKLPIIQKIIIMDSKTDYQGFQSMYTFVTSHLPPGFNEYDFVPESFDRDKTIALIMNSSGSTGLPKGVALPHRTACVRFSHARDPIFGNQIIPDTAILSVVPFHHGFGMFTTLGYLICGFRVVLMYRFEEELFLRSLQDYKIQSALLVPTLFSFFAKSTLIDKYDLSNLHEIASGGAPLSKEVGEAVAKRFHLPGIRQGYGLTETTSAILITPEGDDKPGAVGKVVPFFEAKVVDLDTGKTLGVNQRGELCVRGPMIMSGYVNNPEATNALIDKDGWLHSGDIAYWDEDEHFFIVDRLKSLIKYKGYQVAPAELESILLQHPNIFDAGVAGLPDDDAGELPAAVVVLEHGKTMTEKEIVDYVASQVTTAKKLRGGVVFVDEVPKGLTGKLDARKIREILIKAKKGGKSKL
Sequence of Thyrotropin receptor (Homo sapiens) (P16473 whole entry, looked up): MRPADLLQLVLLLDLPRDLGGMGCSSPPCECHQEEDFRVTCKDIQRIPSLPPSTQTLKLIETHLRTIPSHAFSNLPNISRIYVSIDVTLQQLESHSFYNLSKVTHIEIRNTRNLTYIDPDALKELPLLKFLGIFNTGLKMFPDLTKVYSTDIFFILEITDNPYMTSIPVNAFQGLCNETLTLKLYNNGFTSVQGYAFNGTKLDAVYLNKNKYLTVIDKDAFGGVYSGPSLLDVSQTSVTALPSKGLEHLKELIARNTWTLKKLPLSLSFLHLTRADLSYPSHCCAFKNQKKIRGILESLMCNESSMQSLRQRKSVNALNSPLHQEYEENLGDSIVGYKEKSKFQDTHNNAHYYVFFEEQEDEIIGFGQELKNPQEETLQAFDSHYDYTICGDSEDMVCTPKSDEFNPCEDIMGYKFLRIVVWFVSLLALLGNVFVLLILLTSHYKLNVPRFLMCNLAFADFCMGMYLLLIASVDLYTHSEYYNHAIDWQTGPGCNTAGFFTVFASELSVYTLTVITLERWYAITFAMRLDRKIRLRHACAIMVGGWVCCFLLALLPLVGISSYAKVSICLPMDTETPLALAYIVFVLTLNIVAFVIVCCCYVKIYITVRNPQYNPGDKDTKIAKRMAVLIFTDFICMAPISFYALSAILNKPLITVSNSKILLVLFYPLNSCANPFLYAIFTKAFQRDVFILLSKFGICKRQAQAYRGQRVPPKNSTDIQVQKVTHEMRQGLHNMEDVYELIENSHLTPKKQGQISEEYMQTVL

Structure (SMILES)	Potency [1]	Potency [2]	Potency [3]	Potency [4]	Potency [5]	Potency [6]	Potency [7]	Potency [8]	outcome [9]	Potency [10]	Potency [11]	Potency [12]	Potency [13]	Potency [14]	Potency [15]	Potency [16]	outcome [17]	activity change, positive = activation [18] [%]	Potency [19]
CC(C)CP(=S)(S)CC(C)C	inactive	inactive	inactive	3.44 µM (active)	inactive	2.73 µM (active)	inactive	inactive	inactive	inactive	inactive	inactive	inactive	inactive					
CCOP(=S)(OCC)SCSc1ccc(Cl)cc1	inactive	inactive	inactive	inactive	27.3 µM (active)	inactive			inactive		inactive	inactive	inactive	inactive					
ClC(Cl)(Cl)C(Cl)(Cl)Cl	inactive	inactive	inactive			inactive		inactive	inactive	inactive	inactive	inactive	inactive	inactive	inactive	inactive			
[O]=[Cd]	inactive	inactive	inactive			inactive	inactive	inactive	inactive	inactive	inactive	inactive	inactive	inactive		inactive	inactive	-14	
CC(Oc1ccc(Oc2ncc(C(F)(F)F)cc2Cl)cc1)C(=O)O (configuration not stated)	inactive	inactive	inactive	inactive	inactive	inactive	inactive	inactive		inactive		inactive	inactive	inactive		15.5 µM (active)	inactive	-29.5	27.3 µM (active)
CNC(=O)O/N=C(\C)SC	inactive	inactive	inactive			inactive	inactive	inactive	inactive	inactive	inactive	inactive	inactive	inactive		inactive			
COc1cc(OC)nc(NC(=O)NS(=O)(=O)c2ncccc2C(=O)N(C)C)n1	inactive	inactive		inactive	inactive	inactive	inactive	inactive	inactive	inactive	inactive	inactive	inactive	inactive	inactive	inactive			
